Our source for the Potency and outcome values is PubChem BioAssay (Tox21).

Where “and” joins values, the source holds several entries; their conditions need not be identical. Identical values can stand only once. Records with an inconclusive call do not appear. Calls of active or inactive are those of the source. Unless noted, calls follow the shape of the dose curve; as a rule, active = well fitted curve in the direction sought with a large enough effect in the repeat runs; inconclusive = weak or mixed curves; inactive = no such curve, though single readings can be large; an effect the other way counts as inactive or inconclusive.

A short description of assay [1]: qHTS assay to identify small molecule antagonists of the sonic hedgehog signaling (Shh) pathway (AID 1259369; calls by dose curve; also: nearly all actives have a fitted effect of over 45% in size; also: potency is read from the fitted curve at half-maximal effect). The gist of the method: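 Conditioned medium drives Shh signalling in 3T3Gli1-Luc cells; compounds in DMSO co-applied, 24hr at 37 C, then luciferase luminescence.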
Assay [2] deals with Estrogen receptor beta (Homo sapiens) (UniProt Q92731). In words: qHTS assay to identify small molecule agonists of the estrogen receptor beta (ER-beta) signaling pathway (AID 1259377; active = well fitted activation curve with a large enough effect in the signal ratio in the repeat runs, not every such curve was filed as active; the % refers to the signal ratio). Summed up: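 qHTS in ER-beta-UAS-bla HEK293T cells: 6 hr settling, then 16 hr compound at 37C, then LiveBLAzer substrate 2 h at RT before fluorescence reading.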
Assay [3] has the same target. Description: qHTS assay to identify small molecule antagonists of the estrogen receptor beta (ER-beta) signaling pathway (AID 1259378; active = well fitted inhibition curve with a large enough effect in the signal ratio in the repeat runs, not every such curve was filed as active; the % refers to the signal ratio). The gist of the method: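 ER-beta-UAS-bla HEK293T (GripTite) cells in 2% charcoal-stripped FBS medium were preincubated 6 hr at 37C, dosed with compound, then stimulated with 1 nM E2 (final) for 16 hr; beta-lactamase reporter read by B/G FRET fluorescence after 2 hr substrate loading.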

Assay [4] is described as follows: qHTS assay to identify small molecule agonists of the androgen receptor (AR) signaling pathway in the presence of an antagonist - cell viability counter screen (AID 1259379). Also: nearly all actives have a fitted effect of over 25% in size. Also: potency is read from the fitted curve at half-maximal effect. The gist of the method:
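A CellTiter-Fluor read-out measured viability of MDA-kb2 reporter cells (MMTV promoter with AR and GR response elements). Treatment: nilutamide 3.0uM final with compounds at 15 concentrations, 16 hr, 37C, 0% CO2.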

Assay [5] is described as follows: qHTS assay to identify small molecule agonists of the estrogen receptor beta (ER-beta) signaling pathway - cell viability counter screen (AID 1259380). Also: nearly all actives have a fitted effect of over 30% in size. Summed up:
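Cells used were ER-beta-UAS-bla HEK293T in medium with 2% charcoal-stripped FBS. They were treated for 16 hr at 37C. Viability came from CellTiter-Glo luminescence.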

A short description of assay [6]: qHTS assay to identify small molecule antagonists of the estrogen receptor beta (ER-beta) signaling pathway - cell viability counter screen (AID 1259382). Also: series mostly up to about 92 µM; nearly all actives have a fitted effect of over 55% in size. Summed up: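 Agonist-stimulated (1nM E2) ER-beta-UAS-bla HEK293T cells are incubated with library compounds for 16 hr at 37C. Cell viability is then assessed in the reporter-assay wells by adding CellTiter-Glo and reading luminescence after 30 min.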

The nature of assay [7]: qHTS assay to identify small molecule agonists or antagonists of the thyroid stimulating hormone receptor (TSHR) signaling pathway - wild type cell line counter screen (AID 1259384; calls by dose curve). The gist of the method: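 Wild-type HEK293 cells were plated 18 h at 37 C/5% CO2, pin-dosed with compound plus Ro20-1724 medium, held 30 min at room temperature, then given cAMP-d2 and anti-cAMP-cryptate; fluorescence was read after 1 h. Fifteen concentrations, triplicate.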

The target of assay [8] is Thyrotropin receptor (Homo sapiens) (UniProt P16473). In words: qHTS assay to identify small molecule antagonists of the thyroid stimulating hormone receptor (TSHR) signaling pathway (AID 1259385; calls by dose curve; also: nearly all actives have a fitted effect of over 20% in size). The gist of the method: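 TSHR-HEK293 cells were plated and held 18 h at 37C/5% CO2, then given compound plus Ro20-1724 and stimulated with TSH at 1.5 ng/mL final. After 30 min at room temperature, cAMP was detected with cAMP-d2/anti-cAMP-cryptate (1 h) by fluorescence.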

Assay [9] in a line: qHTS assay to identify small molecule agonists of the estrogen receptor alpha (ER-alpha) signaling pathway in the presence of an antagonist - cell viability counter screen (AID 1259386).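 Also: cells exposed to compounds for 22 h at 37 °C before the viability read; nearly all actives have a fitted effect of over 30% in size.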 Also: potency is read from the fitted curve at half-maximal effect. Summed up:
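ICI-182,780 at 10.0nM final accompanies the compound titration (15 concentrations, 22hr, 37C) on VM7Luc4E2 cells. The CellTiter-Fluor fluorescence readout runs in the same wells as the luciferase assay.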

The target in assay [10] is Progesterone receptor (Homo sapiens) (UniProt P06401). Description: qHTS assay to identify small molecule agonists of the progesterone receptor (PR) signaling pathway (AID 1346784; calls by dose curve; also: nearly all actives have a fitted effect of over 30% in size; also: potency is read from the fitted curve at half-maximal effect). Summed up: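 Fluorescence from LiveBLAzer B/G FRET substrate cleavage (2 hr, RT) reported PR activation in PR-UAS-bla HEK 293T cells treated 16 hr at 37C/5% CO2 with compounds; medium contained 2% charcoal-stripped FBS.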

Assay [11] is described as follows: qHTS assay to identify small molecule antagonists of the progesterone receptor (PR) signaling pathway - cell viability counter screen (AID 1346798). Also: series mostly up to about 92 µM; nearly all actives have a fitted effect of over 50% in size. Summed up:
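CellTiter-Glo luminescence; PR-UAS-bla HEK293T, 3,000 cells/well; compound + R5020, 16 hr, 37C/5% CO2; 30 min RT before read.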

Assay [12] can be described thus: qHTS assay to identify small molecule agonists of the progesterone receptor (PR) signaling pathway - cell viability counter screen (AID 1346799; calls by dose curve; also: nearly all actives have a fitted effect of over 45% in size). Summed up: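 In parallel with the beta-lactamase readout, cytotoxicity toward PR-UAS-bla HEK293T cells was measured by CellTiter-Glo luminescence following 16 hr compound incubation in 2% charcoal-stripped FBS medium.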

Assay [13] in a line: qHTS assay to identify small molecule antagonists of the TGF-beta/Smad signaling pathway - cell viability counter screen (AID 1346824). Also: nearly all actives have a fitted effect of over 50% in size. The gist of the method:
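SBE-bla HEK 293T cells were plated overnight at 37 C, then given compounds in DMSO plus TGF-beta1 (added as 0.25 ng/mL solution) for 5 hr. After the bla read, CellTiter-Glo was added to the same wells and luminescence read after 30 min at room temperature.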

Assay [14] is described as follows: qHTS assay to identify small molecule agonists of the TGF-beta/Smad signaling pathway - cell viability counter screen (AID 1346829). Also: top concentration of the series differs between compounds; nearly all actives have a fitted effect of over 45% in size. The gist of the method:
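In parallel with the Smad reporter read, viability of HEK 293T cells stably carrying SBE-bla is quantified by ATP luminescence following 5 hr compound treatment.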

A short description of assay [15]: qHTS assay to identify small molecule agonists of the TGF-beta/Smad signaling pathway (AID 1346859; active = well fitted activation curve with a large enough effect in the signal ratio in the repeat runs, not every such curve was filed as active; the % refers to the signal ratio; also: series mostly up to about 77 µM). Summed up:
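After overnight seeding, SBE-bla HEK 293T cells are dosed with compounds in DMSO and kept 5 hr at 37 C, 5% CO2. LiveBLAzer-type FRET substrate is then applied for 2 hr at room temperature.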

Assay [16] deals with Thyrotropin-releasing hormone receptor (Homo sapiens) (UniProt P34981). Description: qHTS assay to identify small molecule antagonists of the thyrotropin-releasing hormone receptor (TRHR) signaling pathway (AID 1346877; active = well fitted inhibition curve with a large enough effect in the repeat runs, not every such curve was filed as active; also: series mostly up to about 51 µM). The gist of the method:
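Screening used HEK293 cells engineered with TRHR, with a brief 5 min room-temperature compound exposure preceding addition of TRH to 1 nM. The read-out was kinetic calcium-dye fluorescence, concentration-response from 15 doses in triplicate.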

Assay [17] shares this target. Description: qHTS assay to identify small molecule agonists of the thyrotropin-releasing hormone receptor (TRHR) signaling pathway (AID 1346891; calls by dose curve;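 also: HEK293 cells expressing TRHR with calcium dye readout; series mostly up to about 58 µM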). Summed up: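 Compounds were tested as agonists at 15 concentrations, in triplicate, on TRHR-Hek293 cells; calcium-sensitive dye fluorescence was recorded for 3 min following addition.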
For assay [18], the target named is Progesterone receptor (Homo sapiens) (UniProt P06401). Description: qHTS assay to identify small molecule antagonists of the progesterone receptor (PR) signaling pathway (AID 1346795; active = well fitted inhibition curve with a large enough effect in the signal ratio in the repeat runs, not every such curve was filed as active; the % refers to the signal ratio). Summed up:
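Fluorescence intensity measured 2 hr after adding beta-lactamase FRET substrate to PR-UAS-bla HEK293T cells that had been co-treated 16 hr with compound and 1 nM R5020 (final concentration) in 2% charcoal-stripped FBS.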

Chain of Progesterone receptor (Homo sapiens) (P06401 whole entry, looked up): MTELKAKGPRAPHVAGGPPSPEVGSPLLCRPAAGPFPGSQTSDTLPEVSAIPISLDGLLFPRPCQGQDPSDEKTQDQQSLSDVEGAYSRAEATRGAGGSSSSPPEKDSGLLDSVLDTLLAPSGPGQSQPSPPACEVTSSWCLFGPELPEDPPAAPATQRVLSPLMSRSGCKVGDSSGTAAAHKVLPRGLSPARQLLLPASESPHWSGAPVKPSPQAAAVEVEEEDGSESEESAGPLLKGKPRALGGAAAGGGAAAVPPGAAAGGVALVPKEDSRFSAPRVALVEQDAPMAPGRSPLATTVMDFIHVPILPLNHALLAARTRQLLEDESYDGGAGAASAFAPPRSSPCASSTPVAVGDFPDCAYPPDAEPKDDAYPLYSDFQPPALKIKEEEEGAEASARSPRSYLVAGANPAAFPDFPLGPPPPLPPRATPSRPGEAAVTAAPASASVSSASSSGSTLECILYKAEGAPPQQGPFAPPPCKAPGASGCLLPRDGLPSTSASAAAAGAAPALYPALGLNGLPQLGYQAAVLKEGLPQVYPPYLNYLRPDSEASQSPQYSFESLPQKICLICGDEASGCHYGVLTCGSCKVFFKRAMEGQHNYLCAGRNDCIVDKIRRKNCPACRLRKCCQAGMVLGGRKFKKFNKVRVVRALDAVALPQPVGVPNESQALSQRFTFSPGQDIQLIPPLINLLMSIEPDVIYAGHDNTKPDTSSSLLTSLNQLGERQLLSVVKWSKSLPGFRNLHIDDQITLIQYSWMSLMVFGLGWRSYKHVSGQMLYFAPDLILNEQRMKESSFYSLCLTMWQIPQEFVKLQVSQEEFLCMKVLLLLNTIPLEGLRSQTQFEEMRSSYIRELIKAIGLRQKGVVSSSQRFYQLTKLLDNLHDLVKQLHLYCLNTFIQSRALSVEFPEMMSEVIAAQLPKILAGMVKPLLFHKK
Chain of Thyrotropin-releasing hormone receptor (Homo sapiens) (P34981 whole entry, looked up): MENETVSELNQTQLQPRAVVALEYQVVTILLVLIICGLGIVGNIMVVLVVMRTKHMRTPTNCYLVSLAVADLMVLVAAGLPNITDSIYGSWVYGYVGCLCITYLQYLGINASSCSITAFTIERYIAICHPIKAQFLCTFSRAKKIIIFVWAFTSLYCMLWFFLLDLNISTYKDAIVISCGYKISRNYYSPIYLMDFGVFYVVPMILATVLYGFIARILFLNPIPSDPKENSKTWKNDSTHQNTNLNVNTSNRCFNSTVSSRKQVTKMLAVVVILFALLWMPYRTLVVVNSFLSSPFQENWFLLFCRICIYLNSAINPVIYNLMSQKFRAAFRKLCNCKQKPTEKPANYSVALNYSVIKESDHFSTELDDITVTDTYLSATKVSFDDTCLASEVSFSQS
Chain of Thyrotropin receptor (Homo sapiens) (P16473 whole entry, looked up): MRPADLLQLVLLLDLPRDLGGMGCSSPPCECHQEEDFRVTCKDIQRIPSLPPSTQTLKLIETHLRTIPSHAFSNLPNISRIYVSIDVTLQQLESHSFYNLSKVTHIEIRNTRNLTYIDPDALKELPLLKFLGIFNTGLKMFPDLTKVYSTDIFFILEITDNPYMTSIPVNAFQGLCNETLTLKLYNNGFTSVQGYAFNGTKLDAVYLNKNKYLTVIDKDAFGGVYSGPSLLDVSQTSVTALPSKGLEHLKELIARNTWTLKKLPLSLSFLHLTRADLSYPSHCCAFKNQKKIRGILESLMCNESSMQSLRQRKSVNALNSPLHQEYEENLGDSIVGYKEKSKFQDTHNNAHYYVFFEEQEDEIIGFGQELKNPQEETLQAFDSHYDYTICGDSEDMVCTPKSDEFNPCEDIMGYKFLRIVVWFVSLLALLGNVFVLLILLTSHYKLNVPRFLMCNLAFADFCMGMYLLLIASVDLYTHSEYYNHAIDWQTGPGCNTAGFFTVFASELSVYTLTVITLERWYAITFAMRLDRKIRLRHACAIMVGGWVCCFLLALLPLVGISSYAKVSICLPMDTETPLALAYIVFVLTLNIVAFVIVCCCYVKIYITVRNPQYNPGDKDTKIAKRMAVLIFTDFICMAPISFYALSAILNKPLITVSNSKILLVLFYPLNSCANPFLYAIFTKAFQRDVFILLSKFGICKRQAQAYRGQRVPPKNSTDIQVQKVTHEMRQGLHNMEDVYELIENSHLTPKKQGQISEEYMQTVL
Chain of Estrogen receptor beta (Homo sapiens) (Q92731 whole entry, looked up): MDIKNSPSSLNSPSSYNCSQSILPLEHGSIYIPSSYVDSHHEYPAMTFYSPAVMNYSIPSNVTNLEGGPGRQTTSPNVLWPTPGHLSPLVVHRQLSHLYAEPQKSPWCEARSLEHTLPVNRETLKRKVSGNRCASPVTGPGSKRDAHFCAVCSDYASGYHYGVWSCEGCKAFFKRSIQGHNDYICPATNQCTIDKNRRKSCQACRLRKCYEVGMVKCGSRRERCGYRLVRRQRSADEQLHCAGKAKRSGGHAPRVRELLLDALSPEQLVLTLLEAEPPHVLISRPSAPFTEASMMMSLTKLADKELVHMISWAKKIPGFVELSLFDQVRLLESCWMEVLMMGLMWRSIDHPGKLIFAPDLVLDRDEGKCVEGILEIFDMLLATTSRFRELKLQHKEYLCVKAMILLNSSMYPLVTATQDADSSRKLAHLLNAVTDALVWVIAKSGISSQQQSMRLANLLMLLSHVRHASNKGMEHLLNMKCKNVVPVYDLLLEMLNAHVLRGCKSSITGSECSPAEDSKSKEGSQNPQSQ

As for `CCCCC(CC)COC(C)=O` (stereo unspecified), the Potency result in assay [1], in assay [2], in assay [3], in assay [4], in assay [5] and in assay [6] was “inactive” throughout. In addition, the Potency result in assay [9], in assay [10], in assay [11], in assay [12], in [13] and in assay [14] was “inactive” throughout. Besides, the Potency entry in assay [17] is “inactive”. Further, the call in [7], in assay [8], in assay [15] and in [16] was inactive.

For the molecule `CC1(C)O[C@@H]2C[C@H]3[C@@H]4C[C@H](F)C5=CC(=O)CC[C@]5(C)[C@H]4[C@@H](O)C[C@]3(C)[C@]2(C(=O)CO)O1`, the Potency entry in [1], in assay [2], in assay [3], in assay [4], in assay [5] and in assay [6] was “inactive” each time. For the same molecule, the Potency result in [9], in assay [18], in assay [11], in [12], in assay [14] and in assay [17] was “inactive” in each case. In addition, the outcome in assay [7], in assay [8], in assay [15] and in assay [16] was inactive. For the same molecule, the Potency in [10] was 5.4 nM (active) and 6 nM (active).

Regarding `NS(=O)(=O)c1cc2c(cc1Cl)NC=NS2(=O)=O`, the Potency result in assay [1], in assay [2], in assay [3], in [4], in assay [5] and in assay [6] was “inactive” throughout. The Potency result in assay [9], in [10], in assay [18], in assay [11], in assay [12] and in assay [13] was “inactive” in each case. Further, the Potency result in [14] and in assay [17] was “inactive” each time. Further, the call in [7], in assay [15] and in assay [16] was inactive.

As to `CC1Cc2ccccc2N1NC(=O)c1ccc(Cl)c(S(N)(=O)=O)c1` (stereo unspecified), the Potency entry in assay [1], in assay [2], in assay [3], in assay [4], in assay [5] and in assay [6] was “inactive” in each case. Further, the Potency entry in assay [9], in assay [10], in [18], in assay [11], in assay [12] and in assay [13] was “inactive” throughout. The Potency result in assay [14] and in assay [17] was “inactive” in each case. Also, the outcome in [7], in assay [15] and in assay [16] was inactive.

For the molecule `CC(C)(C)C1CCC(O)CC1` (stereo unspecified), the Potency result in assay [1], in [2], in assay [3], in assay [4], in [5] and in [6] was “inactive” in each case. Further, the Potency entry in assay [9], in [10], in [18], in assay [11], in [12] and in [14] was “inactive” each time. For the same molecule, the Potency entry in assay [17] was “inactive”. The outcome in assay [7], in assay [15] and in assay [16] was inactive.

Consider `CC(C)(C)C(=O)C1C(=O)c2ccccc2C1=O`, for which the Potency was 68.6 µM (active) in [1]; 60.5 µM (active) in assay [4]; 60.5 µM (active) and 61.1 µM (active) in assay [9]. Also, the Potency result in [2], in [5], in assay [6], in assay [10], in assay [18] and in assay [11] was “inactive” in each case. Moreover, the Potency entry in assay [12] and in assay [14] was “inactive” throughout. Further, the molecule was classed as inactive in assay [7], in assay [8] and in assay [15].

For `CCCCCCC(C)(C)S`, the Potency entry in [1], in assay [2], in [3], in assay [4], in [5] and in [6] was “inactive” throughout. Also, the Potency result in assay [9], in assay [10], in [11], in [12], in assay [13] and in assay [14] was “inactive” in each case. In addition, the Potency entry in [17] is “inactive”. The call in [7], in assay [8], in [15] and in assay [16] was inactive.

`NC(=O)NNc1ccccc1`: the Potency entry in assay [1], in assay [2], in [3], in [4], in [5] and in assay [6] was “inactive” each time. In addition, the Potency result in [9], in assay [10], in [11], in assay [12], in assay [14] and in assay [17] was “inactive” throughout. For the same molecule, the call in assay [7], in assay [8], in [15] and in assay [16] was inactive.
